Here are results for 14 compounds from PubChem BioAssay.

Active and inactive are the calls of the source.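 How the source made its calls, unless noted: active means visually confirmed hit in the image check and inhibition above 20%; inconclusive means visually confirmed hit but inhibition not above 20%; inactive means no visual hit in the image check.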

Assay [1] can be described thus: inhibitors of TNFa-induced NFkB p65 translocation, primary screen, imaging, HUVEC, MLSMR starter and 10KST1 sets (AID 438;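 active means inhibition above 20% together with a positive visual image hit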;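 further: compound added about 3h40 before a 20 min TNFalpha stimulation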;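 on inhibition: signal is the nuclear over cytoplasmic p65 intensity ratio per well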). The conditions noted are these: HUVEC TNFa-induced p65 nuclear translocation; cell count: measured here: nuclei count (cytotoxicity indicator), at 2.08 µM; inhibition: at 2 µM, stronger effect = higher value, 0% TNFa-plus-vehicle, 100% no-TNFa wells.
Assay [2] can be described thus: inhibitors of mutant huntingtin aggregation, primary screen, imaging, exon1htt(103Q)mCFP cells, high-content imaging (AID 483;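 active means visual image review flags a hit and inhibition of aggregation exceeds 20%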;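 further: compound exposure lasted 3 days before fixation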;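 on nuclei count: percent of the per-plate median nuclei count of sample wells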). To be noted: exon1htt(103Q)mCFP cell line, aggregate imaging, at 2 µM; inhibition of aggregation: stronger effect = higher value; nuclei count: measured here: cell count, toxicity.
Assay [3] is described as follows: inhibitors of E-selectin induction by TNFa, primary screen, imaging, HUVEC, immunofluorescence, MLSMR starter and 10KST1 sets (AID 487).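 On inhibition: signal is fraction of cell area covered by stained E-selectin grains.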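 On nuclei count: 100% = median nuclei count of all wells on the same plate.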 To be noted: HUVEC TNFalpha-induced E-selectin immunofluorescence imaging, at 2 µM; inhibition: stronger effect = higher value; nuclei count: measured here: cell number, toxicity.
Assay [4] has as its target Voltage-gated potassium channel subunit beta-2 (Rattus norvegicus) (UniProt P62483). The assay can be described thus: KvBeta enzyme negative modulators, primary screen, biochemical, NADPH fluorescence (AID 622;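 active means fluorescence slope higher than the sample average by over 3 SD, cut at about -0.22 in these data, passing the limit was not always enough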;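 further: slope of raw intensity against log time taken from 70 to 1610 s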). The conditions noted are these: recombinant KvBeta, 4-cyanobenzaldehyde reduction, at 10 µM, stronger effect = higher value.
The target is the same in assay [5]. The assay is described as follows: KvBeta positive modulators, primary screen, biochemical, NADPH fluorescence (AID 623;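 active means NADPH fluorescence slope more negative than the mean of all samples by about 3 SD, 99.7% confidence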;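 further: fluorescence intensity change per second fitted from 20 to 320 s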). The conditions noted are these: Recombinant KvBeta, NADPH fluorescence decrease slope, 10 min; at 10 µM; stronger effect = lower value.
Assay [6] addresses Alpha-2C adrenergic receptor (Homo sapiens) (UniProt P18825). The assay is described as follows: modulators of alpha2C/GIRK thallium flux, primary screen, cell-based, HEK293 alpha2C/GIRK1/2 (AID 624;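 active means fluorescence slope after compound addition differing from the mean of all screened samples at 99.7% confidence, in either direction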;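 further: slope of fluorescence ratio to pre-addition baseline per second over 15 to 24 s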). The conditions noted are these: thallium flux BTC fluorescence, at 10 µM, actives lie on both sides.
The nature of assay [7]: inhibitors of Sendai virus-induced IRF3 signaling, primary screen, TLR/RLR signaling modifier project, cell-based, Sendai virus stimulus, luciferase, 10K MLSCN set (AID 602276;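 active means inhibition at or above 50% at 10 µM; inactive means inhibition below 50%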;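 further: firefly luciferase from ISG56 promoter only with Renilla not read in this screen; 0% = Sendai virus plus DMSO and 100% = medium plus DMSO without virus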). The conditions noted are these: HEK293 RL24 IRF3 luciferase reporter, at 10 µM, stronger effect = higher value.
The nature of assay [8]: inhibitors of poly I:C-induced TLR3 signaling, primary screen, cell-based, poly I:C stimulus, luciferase, 10K MLSCN set (AID 602277;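 active means inhibition of the reporter signal at or above 50%; inactive means inhibition below 50%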). To be noted: HEK293-TLR3 RL24 IRF3 luciferase reporter, at 10 µM, stronger effect = higher value.

Chain of Alpha-2C adrenergic receptor (Homo sapiens) (P18825 whole entry, looked up): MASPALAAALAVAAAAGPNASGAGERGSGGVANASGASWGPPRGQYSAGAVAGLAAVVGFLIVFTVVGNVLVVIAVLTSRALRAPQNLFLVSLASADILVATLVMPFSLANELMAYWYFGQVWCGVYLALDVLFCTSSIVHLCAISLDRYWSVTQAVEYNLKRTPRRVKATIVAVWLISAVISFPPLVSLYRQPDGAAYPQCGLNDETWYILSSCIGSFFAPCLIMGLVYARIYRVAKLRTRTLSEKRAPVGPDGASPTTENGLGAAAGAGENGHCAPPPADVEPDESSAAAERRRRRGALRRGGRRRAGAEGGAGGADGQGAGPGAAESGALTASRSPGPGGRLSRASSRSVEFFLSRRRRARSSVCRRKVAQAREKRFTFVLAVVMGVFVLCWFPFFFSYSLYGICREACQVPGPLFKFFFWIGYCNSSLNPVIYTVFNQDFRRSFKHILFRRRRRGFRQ
Chain of Voltage-gated potassium channel subunit beta-2 (Rattus norvegicus) (P62483 whole entry, looked up): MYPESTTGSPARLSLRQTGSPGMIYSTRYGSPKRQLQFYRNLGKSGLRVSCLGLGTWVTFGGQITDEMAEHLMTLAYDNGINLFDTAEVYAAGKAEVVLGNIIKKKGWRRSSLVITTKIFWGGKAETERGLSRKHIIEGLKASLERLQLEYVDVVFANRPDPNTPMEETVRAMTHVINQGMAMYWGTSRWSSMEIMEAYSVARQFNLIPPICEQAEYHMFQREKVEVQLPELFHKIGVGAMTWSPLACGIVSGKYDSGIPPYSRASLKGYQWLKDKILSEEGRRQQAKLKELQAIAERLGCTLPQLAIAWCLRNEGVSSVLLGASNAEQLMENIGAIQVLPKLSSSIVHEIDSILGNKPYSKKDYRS

On to `O=C(c1cc2n(n1)C(C(F)(F)F)CC(c1ccc(Cl)cc1)N2)N1CCCC1` (centres undefined), for which, in assay [1], the cell count turned out to be 259. Also, the inhibition in assay [1] was -5.8% (inactive); in assay [3] it was -9.7% (inactive); in assay [7], 14.3% (inactive); in assay [8] it was 16.5% (inactive). Besides, the inhibition of aggregation in assay [2] is -22.3% (inactive). Also, the nuclei count in assay [2] turned out to be 112%; in assay [3], 102%. Further, the fluorescence slope in assay [4] is -0.322 (inactive). The NADPH fluorescence slope in assay [5] is 4.7e-06 (inactive). In addition, the slope in assay [6] was 0.00413 (inactive).

For `CCOC(=O)N1CCC(N(CCCOC)C(=O)Nc2ccc(CC)cc2)CC1`, the cell count in assay [1] turned out to be 574. Besides, the inhibition in assay [1] is 2.2% (inactive); in assay [3], 12.1% (inactive); in assay [7] it was 4.87% (inactive); in assay [8] it was 9.22% (inactive). For the same compound, in assay [2], the inhibition of aggregation was -21.3% (inactive). In addition, the nuclei count in assay [2] came to 106%; in assay [3], 93.2%. Also, the fluorescence slope in assay [4] was -0.531 (inactive). For the same compound, in assay [5], the NADPH fluorescence slope is -2.6e-05 (inactive). Besides, in assay [6], the slope is 0.00487 (inactive).

With `COc1ccc(OC)c(CNC(=O)COc2cc(=O)n(C)c3ccccc23)c1`, the cell count in assay [1] was determined as 367. For the same compound, the inhibition in assay [1] was 4.3% (inactive); in assay [3] it was 18% (inactive); in assay [7] it was 6.07% (inactive); in assay [8], 6.23% (inactive). For the same compound, the inhibition of aggregation in assay [2] is -8.1% (inactive). Besides, the nuclei count in assay [2] was found to be 105%; in assay [3] it was 100%. Moreover, in assay [4], the fluorescence slope was -0.349 (inactive). For the same compound, the NADPH fluorescence slope in assay [5] was -7.1e-06 (inactive). Further, the slope in assay [6] was 0.00576 (inactive).

On to `O=C(OCn1nnc2ccccc2c1=O)c1cc2ccccc2o1`, for which the cell count in assay [1] amounted to 544. In addition, the inhibition in assay [1] is -3.9% (inactive); in assay [3], -10.4% (inactive); in assay [7], -2.91% (inactive); in assay [8] it was 27.7% (inactive). In assay [2], the inhibition of aggregation was 19.5% (inactive). The nuclei count in assay [2] was determined as 76.7%; in assay [3], 90.4%. In assay [4], the fluorescence slope was -0.447 (inactive). Further, the NADPH fluorescence slope in assay [5] is -3.1e-05 (inactive). In addition, the slope in assay [6] was 0.00552 (inactive).

As to `O=c1c2[nH]c3ccccc3c2ncn1CCCn1ccnc1`, the cell count in assay [1] turned out to be 717. Also, the inhibition in assay [1] was -0.2% (inactive); in assay [3], -21.4% (inactive); in assay [7], 26.3% (inactive); in assay [8] it was 50.7% (active). Moreover, the inhibition of aggregation in assay [2] was -4.9% (inactive). Besides, the nuclei count came to 99.9% in assay [2] and 111% in assay [3]. Moreover, the fluorescence slope in assay [4] was -0.42 (inactive). Besides, the NADPH fluorescence slope in assay [5] is 3.1e-06 (inactive). Also, the slope in assay [6] was 0.00409 (inactive).

On to `CCCSCCCNC(=O)Cn1cc2c(n1)CCC(C)C2` (centres undefined), for which the cell count in assay [1] is 652. The inhibition in assay [1] is -3.3% (inactive); in assay [3], 21.4% (inactive); in assay [7], -8.61% (inactive); in assay [8], 10.5% (inactive). Also, in assay [2], the inhibition of aggregation was 3.5% (inactive). In addition, the nuclei count in assay [2] was found to be 92%; in assay [3] it was 103%. Besides, the fluorescence slope in assay [4] was -0.615 (inactive). Further, in assay [5], the NADPH fluorescence slope was -2.5e-05 (inactive). The slope in assay [6] is 0.00719 (inactive).

As to `Cc1ccc(N(CC(=O)NCC2CCCO2)S(C)(=O)=O)cc1Cl` (centres undefined), the cell count in assay [1] was determined as 478. Moreover, the inhibition in assay [1] was -4.5% (inactive); in assay [3] it was -59.9% (inactive); in assay [7], 23.8% (inactive); in assay [8] it was 12.4% (inactive). Moreover, the inhibition of aggregation in assay [2] was 0.2% (inactive). Also, the nuclei count in assay [2] was 114%; in assay [3], 121%. Besides, in assay [4], the fluorescence slope is -0.292 (inactive). Moreover, the NADPH fluorescence slope in assay [5] is -1.4e-05 (inactive). The slope in assay [6] is 0.00598 (inactive).

For the compound `CCOC(=O)N1CCC(N(C(=O)Nc2cccc(OC)c2)C(C)CC)CC1` (centres undefined), in assay [1], the cell count came to 534. In addition, the inhibition in assay [1] is -4.4% (inactive); in assay [3], -60.6% (inactive); in assay [7] it was 12.2% (inactive); in assay [8], 11.5% (inactive). In addition, the inhibition of aggregation in assay [2] was -16.1% (inactive). Moreover, the results for the nuclei count in assay [2] and in assay [3] were 44% and 98.9%, respectively. Besides, in assay [4], the fluorescence slope was -0.513 (inactive). In addition, the NADPH fluorescence slope in assay [5] was -3.9e-05 (inactive). Moreover, in assay [6], the slope is 0.00561 (inactive).

Regarding `CCOc1ccc(N(CC(=O)OC)S(=O)(=O)c2ccc(OC)c(OC)c2)cc1`, in assay [1], the cell count worked out at 444. Further, the inhibition in assay [1] is 6.3% (inactive); in assay [3], 9.4% (inactive); in assay [7], -8.61% (inactive); in assay [8], 15.5% (inactive). Further, in assay [2], the inhibition of aggregation is -1.6% (inactive). The nuclei count in assay [2] amounted to 104%; in assay [3] it was 101%. Further, the fluorescence slope in assay [4] is -0.455 (inactive). The NADPH fluorescence slope in assay [5] is 6.6e-05 (inactive). Moreover, the slope in assay [6] is 0.00363 (inactive).

With `COc1ccc(CCN2CC(O)=C(c3nc4ccccc4c(=O)[nH]3)C2=N)cc1OC`, the cell count in assay [1] was 642. For the same compound, the inhibition was -0.8% (inactive) in assay [1], -35.6% (inactive) in assay [3], 2.39% (inactive) in assay [7] and 7.15% (inactive) in assay [8]. For the same compound, in assay [2], the inhibition of aggregation was -7.4% (inactive). For the same compound, the nuclei count turned out to be 83.2% in assay [2] and 98.6% in assay [3]. Besides, the fluorescence slope in assay [4] was -0.489 (inactive). Also, the NADPH fluorescence slope in assay [5] is -1e-06 (inactive). Further, the slope in assay [6] was 0.00682 (inactive).

As to `O=c1oc2ccccc2cc1NCc1ccccc1O`, in assay [1], the cell count is 644. Also, the inhibition is 2.1% (inactive) in assay [1], -19.5% (inactive) in assay [3], -15.8% (inactive) in assay [7] and -21.8% (inactive) in assay [8]. Further, the inhibition of aggregation in assay [2] was -25% (inactive). The nuclei count was found to be 115% in assay [2] and 106% in assay [3]. Further, the fluorescence slope in assay [4] was -0.594 (inactive). Also, the NADPH fluorescence slope in assay [5] was -1.9e-05 (inactive). The slope in assay [6] is 0.00653 (inactive).

Consider `CC1CCN(S(=O)(=O)c2ccc3[nH]cc(C(=O)NCCN4CCOCC4)c(=O)c3c2)CC1`, for which the cell count in assay [1] came to 697. For the same compound, the inhibition in assay [1] is -3% (inactive); in assay [3], -101% (inactive); in assay [7], 8.86% (inactive); in assay [8], 17.9% (inactive). The inhibition of aggregation in assay [2] is -11.2% (inactive). The values for the nuclei count in assay [2] and in assay [3] were 104% and 106%, respectively. Also, in assay [4], the fluorescence slope was -0.519 (inactive). The NADPH fluorescence slope in assay [5] was -3.8e-05 (inactive). In assay [6], the slope is 0.00576 (inactive).

In the case of `Cc1cccc(-n2ncc3c(N4CCC5(CC4)OCCO5)ncnc32)c1`, the cell count in assay [1] stood at 617. Moreover, the inhibition in assay [1] was 1.3% (inactive); in assay [3] it was -15.1% (inactive); in assay [7], -34.4% (inactive); in assay [8] it was -101% (inactive). Further, the inhibition of aggregation in assay [2] is -14.8% (inactive). Further, the nuclei count was 97.6% in assay [2] and 107% in assay [3]. For the same compound, the fluorescence slope in assay [4] is -0.549 (inactive). In assay [5], the NADPH fluorescence slope is -6.5e-05 (inactive). In addition, the slope in assay [6] was 0.00695 (inactive).

Turning to `CCOCC(=O)Nc1nc2c(s1)C(=O)CC(C)(C)C2`, the cell count in assay [1] came to 921. In addition, the inhibition in assay [1] was 0.6% (inactive); in assay [3], -70.4% (inactive); in assay [7], 12.5% (inactive); in assay [8] it was 39% (inactive). In addition, the inhibition of aggregation in assay [2] was -38% (inactive). For the same compound, the nuclei count came out at 144% in assay [2] and 122% in assay [3]. The fluorescence slope in assay [4] was -0.541 (inactive). Besides, in assay [5], the NADPH fluorescence slope was 2.2e-05 (inactive). Besides, in assay [6], the slope is 0.00739 (inactive).
